High-throughput results as filed in PubChem.
Rows were chosen to be rich in hits. Some 3.4% of all compounds tested hit in one or more screens of this group.
SMARCA2 activ = SMARCA2 function activation, primary screen; MG213 cells, MMTV-luciferase reporter, dexamethasone, overnight; activation, % at 9.1 µM; hit rate 1% among 370,000; AID 652017; in the data active = activation above about 7.8%;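 also: 0% = vehicle wells and 100% = reference activator wells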
HSP90 refold inh = blocks HSP90-mediated luciferase refolding in reticulocyte lysate; Rabbit reticulocyte lysate, luciferase refolding luminescence, 3 h; AID 1789; hit rate 0.91% among 290,000; inhibition, % at 5.6 µM;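 active = inhibition above the screen-wide mean plus 3 SD, computed separately per campaign, cut at about 16% in these data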;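 also: 0% = DMSO wells and 100% = 60 µM geldanamycin wells; inhibitors lower the luminescence because luciferase stays unfolded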
AI-2 QS mod = modulators of Vibrio harveyi AI-2 quorum sensing system; activity change, % at 7.5 µM; Vibrio harveyi JMH597 AI-2 luminescence/OD600 ratio, 9 h; active compounds read low; strain lacks LuxN and CqsS sensors; 0 = neutral-control median; AID 2094; hit rate 0.4% among 300,000; in the data active = activity change below about -75%, passing the limit was not always enough;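 also: luminescence divided by OD600 gain over 9 h not by final OD600 alone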
HSF1 inhib = HSF1 inhibition; NIH3T3-HGL HSE-luciferase, MG132-induced, luminescence 8 h; active compounds read low; activity change, negative = inhibition, % at 7.5 µM (by protocol); hit rate 0.77% among 300,000;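 active = more than half of replicate wells show activity change below -50%, luminescence cut by over half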;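 also: luciferase reports HSF-1 transcriptional activity via heat shock element; 0% = median of DMSO wells and -100% = zero luminescence signal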
FXN GAA850 act = frataxin GAA850 promoter activation | activation, % at 6 µM | HEK293 lucGAA850 FXN promoter luciferase reporter, 24 h; percent of 10 µM SAHA response | hit rate 0.56% among 360,000;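 active = activation above the average of all compounds screened plus 3 SD, cutoff fixed separately per campaign, cut at about 7.5% in these data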;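 also: 0% = DMSO wells and 100% = 10 µM SAHA wells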
PG9 binder = PG9 antibody binding by small molecule; TR-FRET gp120-PG9 antibody binding; inhibition, % at 6.7 µM; hit rate 0.43% among 360,000; in the data active = inhibition above about 8.5%
HSP90 inh confirm = HSP90 inhibition, confirmation assay; shares compounds with HSP90 refold inh; rabbit reticulocyte lysate, luciferase refolding luminescence, 3 h; inhibition, % at 5.9 µM; hit rate 64% among 2,300; in the data active = inhibition above about 18%;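 also: 0% = vehicle wells and 100% = reference inhibitor wells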
FLuc counter = blocks native firefly luciferase in HSP90 counter-screen; shares compounds with HSP90 refold inh; purified native firefly luciferase, luminescence; inhibition, % at 5.9 µM; hit rate 48% among 2,300;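 active = inhibition above the mean inhibition of all tested sample wells plus 3 SD, cut at about 10% in these data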;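 also: 0% = DMSO with luciferase and 100% = wells lacking luciferase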
Target sequence (P08659 whole entry, looked up): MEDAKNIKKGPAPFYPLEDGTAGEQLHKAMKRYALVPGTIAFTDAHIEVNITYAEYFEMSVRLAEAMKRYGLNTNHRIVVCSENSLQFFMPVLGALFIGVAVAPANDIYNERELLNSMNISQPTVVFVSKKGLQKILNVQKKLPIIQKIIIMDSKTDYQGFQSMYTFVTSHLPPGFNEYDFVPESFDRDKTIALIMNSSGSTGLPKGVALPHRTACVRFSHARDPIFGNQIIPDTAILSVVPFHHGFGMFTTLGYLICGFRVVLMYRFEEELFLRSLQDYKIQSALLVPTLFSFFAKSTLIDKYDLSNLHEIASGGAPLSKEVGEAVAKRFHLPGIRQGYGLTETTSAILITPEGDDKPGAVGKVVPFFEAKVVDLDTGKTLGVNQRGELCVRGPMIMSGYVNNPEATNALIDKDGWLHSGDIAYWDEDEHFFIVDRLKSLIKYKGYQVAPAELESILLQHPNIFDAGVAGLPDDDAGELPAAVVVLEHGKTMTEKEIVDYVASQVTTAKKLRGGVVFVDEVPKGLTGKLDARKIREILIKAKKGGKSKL
JMH597 growth = retest Vibrio harveyi JMH597 growth inhibition | shares compounds with AI-2 QS mod | OD600 absorbance, 9 h; lacks LuxN and CqsS sensors | growth inhibition, % at 7.5 µM | hit rate 1% among 750;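 active = every replicate shows growth inhibition above 50%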
BB721 lum counter = retest counter-screen: BB721 constitutive quorum sensing luminescence decrease | shares compounds with AI-2 QS mod | Vibrio harveyi BB721 luminescence, 9 h | inhibition, % at 7.5 µM | hit rate 95% among 750 | AID 2727;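 active = inhibition above about 80% in every replicate, not just on average, limit read from the data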
BB721 growth rt = retest: inhibitors of Vibrio harveyi BB721 growth; shares compounds with AI-2 QS mod; OD600 absorbance, 9 h; growth inhibition, % at 7.5 µM; hit rate 3% among 750; AID 2728;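 active = every replicate shows growth inhibition above 50%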
JMH597 AI-2 mod = Vibrio harveyi AI-2 signaling luminescence modulation – JMH597 strain, confirmation | shares compounds with AI-2 QS mod | inhibition, % at 7.5 µM | hit rate 97% among 750 | AID 2736 | Vibrio harveyi JMH597 AI-2 quorum sensing luminescence, 9 h; luxN and CqsS knockout, AI-2 only;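 active = every replicate shows more than 75% inhibition of signal versus neutral control wells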
Numbers without * were called inactive; ? = inconclusive; · = not tested or not shown; ! = repeats disagree.

SMILES	SMARCA2 activ	HSP90 refold inh	AI-2 QS mod	HSF1 inhib	FXN GAA850 act	PG9 binder	HSP90 inh confirm	FLuc counter	others
Cc1ccsc1/C=N/Nc1ccc(C(=O)O)cc1	-2.6	68.3*	-91.2*	-48.0	-4.1	-19.3	80.5*	77.1*	JMH597 growth=40.3;BB721 lum counter=98.1*;BB721 growth rt=65.1*;JMH597 AI-2 mod=98.5*
O=C(Cn1c(-c2cncs2)nc2ccccc21)NC1CCCCC1	-5.2	·	·	·	·	·	·	·
CCOC(=O)c1csc(NC(=O)c2ccc(OCC)cc2)n1	-6.0	41.6*	7.7	13.1	-0.7	-1.1	75.0*	-13.7
COc1ccc(CC(=O)N2CCN(C(=O)c3ccc4nc(C)n(C5CCCC5)c4c3)CC2)cc1	-1.5	·	·	·	·	·	·	·
C#CCOCCOCCOCCNc1nc(N2CCN(C(=O)[C@H](Cc3cc4ccccc4[nH]3)n3cc([C@@H](N)C(C)CC)nn3)CC2)nc(N2CCN(C(=O)[C@H](Cc3cc4ccccc4[nH]3)n3cc([C@@H](N)Cc4ccc(O)cc4)nn3)CC2)n1 (stereo partly drawn)	·	21.1*	18.3	-11.7	·	·	27.2*	-8.0
N#CC(c1cccc(C(F)(F)F)c1)(c1ncc(C(F)(F)F)cc1Cl)N1CCOCC1 (stereo not drawn)	-0.7	1.8	11.9	1.6	-1.4	-0.5	·	·
O=C(O)c1ccc(/C=N/NC(=O)c2ccc3c(c2)OCCO3)cc1	0.7	1.9	9.5	-18.8	3.5	0.0	·	·
COC(=O)C(CN)CN1C(=O)c2ccccc2C1=O (stereo not drawn)	-1.3	·	·	·	·	·	·	·
Cc1ccc(C)c(Cn2nnc3c(=O)[nH]c(C4CCN(S(=O)(=O)c5ccc(S(=O)(=O)N(C)C)cc5)CC4)nc32)c1	-3.5	22.1*	8.9	0.1	-2.7	1.2	19.3*	-1.8
Cn1c(=O)c(=O)n(C)c2cc(S(=O)(=O)N3CCCC3C(=O)Nc3ccc(F)cc3)ccc21 (stereo not drawn)	-1.0	-6.1	27.3	-3.1	-1.3	0.5	·	·
O=c1c2ccccc2n(Cc2ccc(Cl)cc2)c(=O)n1Cc1ccco1	0.7	6.7	15.3	0.0	2.9	-1.2	·	·
CCc1cc2cc(C)c(C)cc2nc1SCC(=O)Nc1cc(C)on1	0.7	-2.5	14.9	0.3	-1.0	-2.7	·	·
CC(C)CNC(=O)OCc1cn(Cc2c(F)cccc2F)nn1	-2.3	·	·	·	·	·	·	·
Cc1ccc(C(=O)O/N=C(\N)c2ccccn2)cc1	-8.7	77.7*	-1.9	-80.6*	-5.1	-0.3	85.9*	94.0*
COc1ccccc1N1CCN(Cc2cc(=O)c(OCC(=O)Nc3ccccc3)co2)CC1	-0.7	·	8.2	-8.3	0.3	-0.8	·	·
COc1ccccc1NS(=O)(=O)c1cc(NC(=O)C2CC2)ccc1N1CCOCC1	·	7.3	13.4	8.1	·	·	·	·
COc1ccc(CCn2c(-c3ccco3)nc3ccccc3c2=O)cc1OC	0.5	0.8	9.3	-11.2	-6.5	-1.4	·	·
Cc1ccc2oc(/N=C(\N)NC(=O)C3CC3)nc2c1	1.2	26.8*	-26.6	2.4	-4.0	-0.4	47.8*	40.1*
Cc1noc(C(=O)Nc2ccc(Cl)cc2)c1Cl	·	25.3*	19.4	1.2	·	·	1.8	-3.4
O=S(N1CCCCC1)C12CC3CC(CC(C3)C1)C2 (stereo not drawn)	-0.1	40.0*	4.6	-6.1	-0.8	-0.6	-2.9	-6.5
N/C(=N\OCc1ccc([N+](=O)[O-])cc1)c1ccccn1	·	83.6*	10.7	-43.1	·	·	91.5*	85.7*
CCc1ccc(Cc2cnc(NC(=O)C3=NCCN3)s2)cc1	-3.9	0.3	28.7	-10.9	0.9	-0.8	·	·
C[C@H]1COc2cc(N3CCOCC3)ccc2S(=O)(=O)N1	-4.4	·	·	·	·	0.3	·	·
CCOc1ccc(OCc2ccc(C(=O)Nc3cccnc3)o2)cc1	3.6	27.9*	15.6	9.2	2.0	-1.9	31.6*	-22.5
CC(=O)N/N=C\c1cccc(OC/C=C/c2ccccc2)c1	6.1	20.9*	-50.8	·	4.0	-2.1	18.6*	-12.6
SMILES	SMARCA2 activ	HSP90 refold inh	AI-2 QS mod	HSF1 inhib	FXN GAA850 act	PG9 binder	HSP90 inh confirm	FLuc counter	others
CC(C)c1ccc(OCc2ccc(C(=O)NN3CCN(C)CC3)o2)cc1	0.9	18.8*	10.2	32.3	7.0	-1.5	18.1*	-13.4
Cc1cc(NC(=O)c2cccc(COc3ccc(Br)cc3)c2)no1	5.1	21.0*	5.9	-1.7	3.6	-0.3	64.1*	52.6*
CN(C)CCOCCOc1ccc(Cl)cc1C(C)(C)C	-2.0	3.5	16.9	6.6	-2.5	-0.1	·	·
c1csc(CNc2ccc3c(c2)OCCO3)c1	-7.8	31.1*	·	·	-10.9	-3.3	21.5*	14.9*
O=C(N[C@@H](Cc1cccnc1)C(=O)N1CCC[C@H]1C(=O)NC1CCCC1)c1ccccc1	-3.0	·	·	·	·	0.1	·	·
O=CN(/C=C1\Sc2ccccc2C1=O)Cc1ccccc1	0.0	34.4*	-89.9*	-0.1	-2.2	-1.9	0.3	-11.8	JMH597 growth=78.0;BB721 lum counter=95.8*;BB721 growth rt=-59.3;JMH597 AI-2 mod=97.2*
Cc1cccc(-c2noc(C3CCCCC3)n2)c1	0.7	64.5*	6.9	14.8	4.2	1.9	5.8	-12.4
C[C@H](NC(=O)c1nc[nH]c1C(=O)NCC(=O)OCc1ccccc1)C(=O)OC(C)(C)C	0.2	62.0*	-6.2	8.0	-0.8	0.1	-9.6	-16.5
CCOC(=O)c1csc(NC(=O)c2ccc(S(=O)(=O)N(C)C)cc2)n1	-3.6	24.6*	11.4	-1.6	-2.3	-2.6	37.3*	-7.2
CC1(C)CC(=O)C/C(=N/Nc2nc3ccccc3s2)C1	-5.8	22.3*	18.0	-37.2	-3.7	-2.4	5.4	-6.4
CCC(c1nc2ccccc2[nH]1)n1c(=O)c(-c2ccco2)nc2ccccc21 (stereo not drawn)	-2.5	·	·	·	·	-1.3	·	·
CC1(C(=O)NS(=O)(=O)c2ccc(F)cc2F)CCN1C(=O)C1CCCCC1 (stereo not drawn)	-3.8	·	·	·	1.7	-0.8	·	·
O=C(O)c1ccc(N/N=C/c2ccc(-c3ccccc3Cl)o2)cc1	0.0	52.8*	-94.8*	?	5.2	-2.7	60.0*	45.7*
Oc1ccccc1Nc1ncnc2c1oc1ccccc12	3.6	1.5	10.2	·	1.4	-0.4	·	·
